Experimental data taken from PubChem BioAssay (NCI).
This is part of a sample that, as a whole, favours compounds with a hit. Of some 83,000 tested, about 20% had one in any assay.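 Compound tested at a single concentration for 48 hours in 96-well plates; a percent growth value below 10 was scored as active.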 Unmarked numbers belong to inactive results. Calls of active or inactive are those of the source.

Assays:
Test in all cases: NCI-60 one-dose screen, 48 h (100 = growth as untreated, 0 = no growth, -100 = all killed)
Conditions in all cases: 10 µM unless noted
[1] = tested on: HT29 colon
[2] = tested on: SNB-75 CNS
[3] = tested on: SNB-19 CNS
[4] = tested on: U251 CNS
[5] = tested on: PC-3 prostate
[6] = tested on: UACC-62 melanoma
[7] = tested on: LOX IMVI melanoma
[8] = tested on: SK-MEL-28 melanoma
[9] = tested on: SK-MEL-2 melanoma
[10] = tested on: EKVX NSCLC
[11] = tested on: SN12C renal
[12] = tested on: UO-31 renal
[13] = tested on: TK-10 renal
[14] = tested on: ACHN renal
[15] = tested on: CAKI-1 renal
[16] = tested on: A498 renal
[17] = tested on: CCRF-CEM leukemia
[18] = tested on: MOLT-4 leukemia
[19] = tested on: SR leukemia

| Structure (SMILES) | growth [1] | growth [2] | growth [3] | growth [4] | growth [5] | growth [6] | growth [7] | growth [8] | growth [9] | growth [10] | growth [11] | growth [12] | growth [13] | growth [14] | growth [15] | growth [16] | growth [17] | growth [18] | growth [19] |
| --- | --- | --- | --- | --- | --- | --- | --- | --- | --- | --- | --- | --- | --- | --- | --- | --- | --- | --- | --- |
| O=C1CN(CO)C(=O)CN1CO | 109% | 94.2% | 101% | 100% | 95.4% | 98.3% | 99.7% | 112% | 121% | 114% | 99.3% | 87.7% | 124% | 97.6% | 94.8% | 94% | 92.8% | 105% | – |
| CCn1c2c(c3ccccc31)SC1c3cccn3CCN1C2=S (stereo unspecified) | 90.2% | 79.6% | 95.8% | 93.8% | 89.1% | 81% | 96.8% | 110% | 89.9% | 107% | 98.3% | 84.9% | 89% | 99.1% | 88.3% | 115% | 81.2% | 88.8% | 109% |
| O=[N+]([O-])c1ccc(Oc2cccc(C(F)(F)F)c2)c([N+](=O)[O-])c1 | -4.93% (active) | 92.2% | 74.5% | 18.3% | 88.9% | 34.1% | 8.07% (active) | 104% | 11.7% | 111% | 28.2% | 28.6% | – | 42% | 20.2% | 97.8% | 14.7% | 17.1% | 5.65% (active) |
| COc1cc(/C=C2\COc3ccc(O)c(O)c3C2=O)cc(OC)c1 | 3.57% (active) | 26.5% | 11.2% | -19.3% (active) | -3.29% (active) | -86.3% (active) | -66.2% (active) | 14.1% | 86.5% | 56.4% | -89.7% (active) | -95.6% (active) | 16.3% | -85.7% (active) | 4.89% (active) | 112% | 3.2% (active) | -24.3% (active) | -13.6% (active) |
| CCCCN(CCCC)CCCOC(=O)c1ccc(N)cc1 | 31.4% | 39.1% | 88.7% | 58.5% | 97.1% | 92.3% | 64.2% | 57.5% | 85.1% | 94.3% | 82% | 81.2% | 103% | 91.9% | 90.5% | 104% | 96.8% | 93.2% | – |
| COc1ccc(/C=C2\COc3ccc(O)c(O)c3C2=O)cc1OC | 8.1% (active) | 42.1% | 22.4% | 5.85% (active) | 11.7% | -29.4% (active) | -68% (active) | 57.2% | 76% | 42.2% | -67.7% (active) | -87.9% (active) | 5.44% (active) | -56.3% (active) | 11.1% | 105% | -13.9% (active) | -21.5% (active) | -1.26% (active) |
| CCCCCCCC/C=C\CCCCCCCCOc1ccccc1CC(=O)NCC[N+]1(C)CCCC1 | 18% | 79% | 60.4% | 47.6% | 17.5% | 67.1% | 72% | 96.7% | 106% | 93% | 49.5% | 99.2% | 70.5% | 107% | 97.4% | 93.2% | 39.3% | 65% | 28% |
| CCCc1nn(C)c2c(=O)[nH]c(-c3cc(S(=O)(=O)N4CCN(C)CC4)ccc3OCC)nc12 | 99.1% | 104% | 103% | 94.5% | 91.1% | 99.9% | 93.9% | 116% | 96.6% | 95.1% | 102% | 78.7% | 113% | 92.8% | 80.2% | 103% | 108% | 94.8% | – |
| CN(C)c1ccc2[nH]c3c(C(N)=O)cc(=O)c(=O)c=3oc2c1 | 127% | 52.7% | 74.4% | 35.4% | 59.3% | 62.6% | 8.85% (active) | 85.8% | 85.4% | 100% | 54.5% | 56.3% | 111% | 29.7% | 83.2% | 87.7% | 11.9% | 9.08% (active) | 31% |
| O=C(/C=C/c1cc2ccccc2[nH]c1=O)c1ccc(O)cc1 | 55.5% | 40.3% | 57.4% | 21.9% | 10.5% | 83.8% | 26.8% | 99.9% | 83.7% | 87.5% | 47.5% | 45.6% | – | 66.2% | 40.9% | – | – | 30.9% | -0.193% (active) |
| CCOc1cc(C(C)(C)C)ccc1C1=N[C@H](c2ccc(Cl)cc2)[C@H](c2ccc(Cl)cc2)N1C(=O)N1CCN(CC#Cc2cccc3c2CN([C@@H]2CCC(=O)NC2=O)C3=O)CC1 | 12.6% | 23% | 45% | 65.8% | 0.359% (active) | 24.3% | 31.8% | 53.4% | 44.9% | 48.4% | 24.4% | 5.26% (active) | 49% | 23.6% | 7.99% (active) | 14.1% | -4.36% (active) | -13.3% (active) | 9.99% (active) |
| CO[C@H]1CC(O[C@@H]2/C(C)=C/C[C@@H]3C[C@@H](C[C@]4(CC[C@H](C)[C@@H](C5CCCCC5)O4)O3)OC(=O)[C@@H]3C=C(C)/C(=N/O)[C@H]4OC/C(=C\C=C\[C@@H]2C)[C@]43O)O[C@@H](C)C1O (stereo partly specified) | -70.9% (active) | -90.4% (active) | -96.6% (active) | -87.6% (active) | -80.4% (active) | -93.4% (active) | -92.9% (active) | -87.3% (active) | -71.8% (active) | -85.9% (active) | -82.4% (active) | -90.5% (active) | -90.4% (active) | -94.4% (active) | -73.8% (active) | – | -47.9% (active) | -36.7% (active) | – |
| Clc1cc(Cl)c(OCC#CI)cc1Cl | 10.4% | 87.6% | 108% | 78.9% | 75.6% | 62.8% | -56% (active) | 17.2% | 75.8% | 98.8% | 53.7% | 38.4% | 69.8% | 2.93% (active) | 15.7% | 119% | 27.8% | 41.5% | 11.4% |
| CC[C@H](C)C(=O)O[C@H]1C[C@@H](C)C=C2C=C[C@H](C)[C@H](CC[C@@H]3C[C@@H](O)CC(=O)O3)[C@H]21 | 95.4% | 58.3% | 64.9% | 25.2% | 33.9% | 23.7% | 25.1% | 90.6% | 36.8% | 62.4% | 42.5% | 74.7% | 104% | 32.9% | 20.7% | -27.9% (active) | 72.9% | 90.8% | – |
| O=C1c2ccccc2-c2c1nc1ccccc1[n+]2[O-] | 105% | 103% | 103% | 103% | 99.4% | 105% | 101% | 113% | 107% | 118% | 100% | 83.3% | 116% | 91.4% | 98.2% | – | 102% | 95.8% | – |
| C=CC1=C(C(=O)O)N2C(=O)[C@@H](NC(=O)/C(=N\O)c3csc(N)n3)[C@H]2SC1 (stereo in doubt) | 104% | 92.4% | 114% | 92.1% | 95.3% | 114% | 88.1% | 111% | 122% | 103% | 112% | 91.7% | 122% | 96.7% | 99.2% | 95.1% | 98.1% | 104% | – |
